Data as given in PubChem BioAssay AID1159580 (chemical genetic matrix, 2015).
Screen size: about 5,500 compounds; about 2,000 (36%) were called active. Roughly 18% stayed inconclusive and do not appear here. Cut-off read from the data, not from the text of the source: active = normalized growth mostly below about 0.91 (no sharp cut-off); inconclusive = no clear call, values can overlap the other calls; inactive = mostly above about 0.92. Some of the results follow.

Test: chemical genetic growth profiling, strain panel (AID 1159580);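 note: tested at 20 µM; growth read once vehicle control cultures reached saturation at 30 °C; 1 = growth at the plate median or of vehicle wells; lower values mean less growth of the strain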
Details: growth OD
[1] = S. cerevisiae deletion strains, locus YAR019C, strain CDC15, stronger effect = lower value
[2] = S. cerevisiae deletion strains, locus YBL105C, strain PKC1, stronger effect = lower value
[3] = S. cerevisiae deletion strains, locus YBR135W, strain CKS1, stronger effect = lower value
[4] = S. cerevisiae deletion strains, locus YBR136W, strain MEC1, stronger effect = lower value
[5] = S. cerevisiae deletion strains, locus YBR160W, strain CDC28, stronger effect = lower value
[6] = S. cerevisiae deletion strains, locus YDL017W, strain CDC7, stronger effect = lower value
[7] = S. cerevisiae deletion strains, locus YDL028C, strain MPS1, stronger effect = lower value
[8] = S. cerevisiae deletion strains, locus YDL101C, strain DUN1, stronger effect = lower value
[9] = S. cerevisiae deletion strains, locus YDL108W, strain KIN28, stronger effect = lower value
[10] = S. cerevisiae deletion strains, locus YDL132W, strain cdc53, stronger effect = lower value
[11] = S. cerevisiae deletion strains, locus YDL214C, strain PRR2, stronger effect = lower value
[12] = S. cerevisiae deletion strains, locus YDR052C, strain DBF4, stronger effect = lower value
[13] = S. cerevisiae deletion strains, locus YDR054C, strain cdc34, stronger effect = lower value
[14] = S. cerevisiae deletion strains, locus YDR226W, strain ADK1, stronger effect = lower value
[15] = S. cerevisiae deletion strains, locus YDR477W, strain SNF1, stronger effect = lower value
[16] = S. cerevisiae deletion strains, locus YER123W, strain YCK3, stronger effect = lower value
[17] = S. cerevisiae deletion strains, locus YER133W, strain GLC7, stronger effect = lower value
[18] = S. cerevisiae deletion strains, locus YFL009W, strain cdc4, stronger effect = lower value
[19] = S. cerevisiae deletion strains, locus YFL029C, strain CAK1, stronger effect = lower value
[20] = S. cerevisiae deletion strains, locus YFR003C, strain YPI1, stronger effect = lower value
[21] = S. cerevisiae deletion strains, locus YFR019W, strain FAB1, stronger effect = lower value
[22] = S. cerevisiae deletion strains, locus YFR028C, strain CDC14, stronger effect = lower value
[23] = S. cerevisiae deletion strains, locus YGR040W, strain KSS1, stronger effect = lower value
[24] = S. cerevisiae deletion strains, locus YGR052W, strain FMP48, stronger effect = lower value
[25] = S. cerevisiae deletion strains, locus YGR092W, strain DBF2, stronger effect = lower value
[26] = S. cerevisiae deletion strains, locus YHR030C, strain SLT2, stronger effect = lower value
[27] = S. cerevisiae deletion strains, locus YHR079C, strain IRE1, stronger effect = lower value
[28] = S. cerevisiae deletion strains, locus YHR082C, strain KSP1, stronger effect = lower value
[29] = S. cerevisiae deletion strains, locus YHR205W, strain SCH9, stronger effect = lower value
[30] = S. cerevisiae deletion strains, locus YIL147C, strain SLN1, stronger effect = lower value
[31] = S. cerevisiae deletion strains, locus YJL095W, strain BCK1, stronger effect = lower value
[32] = S. cerevisiae deletion strains, locus YJL128C, strain PBS2, stronger effect = lower value
[33] = S. cerevisiae deletion strains, locus YJL157C, strain FAR1, stronger effect = lower value
[34] = S. cerevisiae deletion strains, locus YJR016C, strain ILV3, stronger effect = lower value
[35] = S. cerevisiae deletion strains, locus YJR066W, strain TOR1 (second series), stronger effect = lower value
[36] = S. cerevisiae deletion strains, locus YJR066W, strain TOR1, stronger effect = lower value
[37] = S. cerevisiae deletion strains, locus YKL048C, strain ELM1, stronger effect = lower value
[38] = S. cerevisiae deletion strains, locus YKL067W, strain YNK1, stronger effect = lower value
[39] = S. cerevisiae deletion strains, locus YKL101W, strain HSL1, stronger effect = lower value
[40] = S. cerevisiae deletion strains, locus YKL193C, strain SDS22, stronger effect = lower value
[41] = S. cerevisiae deletion strains, locus YKL203C, strain TOR2, stronger effect = lower value
[42] = S. cerevisiae deletion strains, locus YLR113W, strain HOG1, stronger effect = lower value
[43] = S. cerevisiae deletion strains, locus YLR133W, strain CKI1, stronger effect = lower value
[44] = S. cerevisiae deletion strains, locus YLR403W, strain SFP1, stronger effect = lower value
[45] = S. cerevisiae deletion strains, locus YML070W, strain DAK1, stronger effect = lower value
[46] = S. cerevisiae deletion strains, locus YMR205C, strain PFK2 (second series), stronger effect = lower value
[47] = S. cerevisiae deletion strains, locus YMR277W, strain FCP1, stronger effect = lower value
[48] = S. cerevisiae deletion strains, locus YNL006W, strain LST8, stronger effect = lower value
[49] = S. cerevisiae deletion strains, locus YNL020C, strain ARK1, stronger effect = lower value
[50] = S. cerevisiae deletion strains, locus YNL161W, strain CBK1, stronger effect = lower value
[51] = S. cerevisiae deletion strains, locus YNL183C, strain NPR1, stronger effect = lower value
[52] = S. cerevisiae deletion strains, locus YNL207W, strain RIO2, stronger effect = lower value
[53] = S. cerevisiae deletion strains, locus YNL222W, strain SSU72, stronger effect = lower value
[54] = S. cerevisiae deletion strains, locus YNL307C, strain MCK1 (second series), stronger effect = lower value
[55] = S. cerevisiae deletion strains, locus YOL136C, strain PFK27, stronger effect = lower value
[56] = S. cerevisiae deletion strains, locus YOR061W, strain CKA2, stronger effect = lower value
[57] = S. cerevisiae deletion strains, locus YOR119C, strain RIO1, stronger effect = lower value
[58] = S. cerevisiae deletion strains, locus YOR231W, strain MKK1, stronger effect = lower value
[59] = S. cerevisiae deletion strains, locus YOR329C, strain SCD5, stronger effect = lower value
[60] = S. cerevisiae deletion strains, locus YPL031C, strain PHO85, stronger effect = lower value
[61] = S. cerevisiae deletion strains, locus YPL153C, strain RAD53, stronger effect = lower value
[62] = S. cerevisiae deletion strains, locus YPL204W, strain HRR25, stronger effect = lower value
[63] = S. cerevisiae deletion strains, locus YPL209C, strain IPL1, stronger effect = lower value
[64] = S. cerevisiae deletion strains, locus YPL256C, strain CLN2, stronger effect = lower value
[65] = S. cerevisiae deletion strains, locus YPR025C, strain CCL1, stronger effect = lower value
[66] = S. cerevisiae deletion strains, locus YPR106W, strain ISR1, stronger effect = lower value
[67] = S. cerevisiae deletion strains, locus YPR111W, strain DBF20, stronger effect = lower value
[68] = S. cerevisiae deletion strains, strain NNK1, stronger effect = lower value
[69] = S. cerevisiae deletion strains, locus YAL013W, strain DEP1, stronger effect = lower value
[70] = S. cerevisiae deletion strains, locus YBR229C, strain ROT2, stronger effect = lower value
[71] = S. cerevisiae deletion strains, locus YDR150W, strain NUM1, stronger effect = lower value
[72] = S. cerevisiae deletion strains, locus YEL061C, strain CIN8, stronger effect = lower value
[73] = S. cerevisiae deletion strains, locus YGR078C, strain PAC10, stronger effect = lower value
[74] = S. cerevisiae deletion strains, locus YHR087W, strain rtc3, stronger effect = lower value
[75] = S. cerevisiae deletion strains, locus YJL187C, strain SWE1, stronger effect = lower value
[76] = S. cerevisiae deletion strains, locus YJR043C, strain POL32, stronger effect = lower value
[77] = S. cerevisiae deletion strains, locus YJR075W, strain HOC1, stronger effect = lower value
[78] = S. cerevisiae deletion strains, locus YLR039C, strain RIC1, stronger effect = lower value
[79] = S. cerevisiae deletion strains, locus YLR058C, strain SHM2 (second series), stronger effect = lower value
[80] = S. cerevisiae deletion strains, locus YLR085C, strain ARP6, stronger effect = lower value
[81] = S. cerevisiae deletion strains, locus YLR262C, strain YPT6, stronger effect = lower value
[82] = S. cerevisiae deletion strains, locus YML094W, strain GIM5, stronger effect = lower value
[83] = S. cerevisiae deletion strains, locus YMR219W, strain ESC1, stronger effect = lower value
[84] = S. cerevisiae deletion strains, locus YMR263W, strain SAP30, stronger effect = lower value
[85] = S. cerevisiae deletion strains, locus YNL153C, strain GIM3, stronger effect = lower value
[86] = S. cerevisiae deletion strains, locus YNL298W, strain CLA4 (second series), stronger effect = lower value
[87] = S. cerevisiae deletion strains, locus YNL322C, strain KRE1, stronger effect = lower value
[88] = S. cerevisiae deletion strains, locus YNR030W, strain Alg12, stronger effect = lower value
[89] = S. cerevisiae deletion strains, locus YPL055C, strain LGE1, stronger effect = lower value
[90] = S. cerevisiae deletion strains, locus YPL241C, strain CIN2, stronger effect = lower value
[91] = S. cerevisiae deletion strains, locus YPR135W, strain CTF4, stronger effect = lower value

Measured: normalized growth

Cc1cccc(Cl)c1/C=N\NC(N)=S
inactive: [2] 0.911 | [3] 0.904 | [11] 0.867 | [15] 0.765 | [16] 0.873 | [17] 0.805 | [21] 0.957 | [23] 0.8 | [24] 0.818 | [25] 0.79 | [27] 0.94 | [28] 0.893 | [29] 1.02 | [31] 0.934 | [32] 0.973 | [33] 0.855 | [35] 0.837 | [36] 0.755 | [37] 0.88 | [38] 0.886 | [39] 0.919 | [42] 1.04 | [43] 0.886 | [44] 0.756 | [45] 0.932 | [46] 0.886 | [48] 0.953 | [49] 0.904 | [50] 0.924 | [51] 0.77 | [53] 0.931 | [54] 0.797 | [55] 0.948 | [56] 0.864 | [58] 0.949 | [59] 0.927 | [60] 0.824 | [61] 0.868 | [62] 0.877 | [63] 0.912 | [64] 1.03 | [65] 0.914 | [66] 0.927 | [67] 0.919 | [68] 0.932
active: [1] 0.868 | [4] 0.862 | [5] 0.892 | [6] 0.896 | [7] 0.88 | [8] 0.89 | [9] 0.869 | [10] 0.877 | [12] 0.858 | [13] 0.865 | [14] 0.826 | [18] 0.881 | [19] 0.865 | [20] 0.899 | [22] 0.828 | [26] 0.644 | [30] 0.87 | [34] 0.885 | [40] 0.872 | [41] 0.671 | [47] 0.87 | [52] 0.845 | [57] 0.625

NC(=S)N/N=C\c1cc(F)cc(F)c1
active: [80] 0.34 | S. cerevisiae deletion strains, locus YMR307W, strain GAS1, stronger effect = lower value 0.574 | [86] 0.761
inactive: [69] 0.97 | [70] 1.01 | [8] 1.04 | [71] 0.96 | [72] 0.94 | [73] 0.998 | S. cerevisiae deletion strains, locus YGR229C, strain SMI1, stronger effect = lower value 0.944 | [26] 0.778 | [74] 1.08 | [75] 0.971 | [76] 0.98 | [77] 1.02 | [78] 1.05 | [79] 0.994 | [81] 1.04 | [82] 0.923 | [83] 0.999 | [84] 0.92 | [85] 0.976 | [87] 1.05 | [88] 0.922 | [89] 0.963 | [90] 0.933 | [91] 0.78 | S. cerevisiae strains, strain wild type, stronger effect = lower value 0.923

NC(=S)N/N=C\c1ccc(F)c(Cl)c1
active: [69] 0.921 | [72] 0.804 | [26] 0.605 | [80] 0.198 | [82] 0.759 | [86] 0.661 | [88] 0.811
inactive: [70] 0.995 | [8] 0.972 | S. cerevisiae deletion strains, locus YDL134C, strain PPH21, stronger effect = lower value 0.992 | [71] 1 | [73] 0.988 | [74] 1.04 | [75] 0.981 | [76] 0.996 | [77] 1.04 | [78] 0.966 | [79] 0.996 | [81] 1.06 | [83] 0.999 | [84] 0.919 | S. cerevisiae deletion strains, locus YNL128W, strain TEP1, stronger effect = lower value 0.944 | [85] 0.961 | [87] 1.04 | [89] 0.849 | [90] 0.889 | [91] 0.655

S=C(N/N=C\c1ccc(Cl)cc1)N/N=C\c1ccc(Cl)cc1
active: [16] 0.477 | [25] 0.284 | [26] 0.64 | [33] 0.582 | [35] 0.448 | [38] 0.645 | [39] 0.714 | [42] 0.66 | [43] 0.693 | [45] 0.663 | [49] 0.576 | [54] 0.469 | [56] 0.618 | [61] 0.654 | [64] 0.686
inactive: [1] 0.957 | [2] 0.962 | [3] 0.962 | [4] 0.973 | [5] 0.969 | [6] 0.961 | [7] 0.959 | [8] 0.992 | [9] 0.967 | [10] 0.957 | [11] 0.77 | [12] 0.967 | [13] 0.944 | [14] 0.972 | [15] 0.81 | [17] 0.748 | [18] 0.952 | [19] 0.955 | [20] 0.965 | [21] 0.832 | [22] 0.963 | [23] 0.849 | [24] 0.779 | [27] 0.588 | [28] 0.817 | [29] 0.793 | [30] 0.966 | [31] 0.653 | [32] 0.991 | [34] 0.955 | [36] 0.596 | [37] 0.833 | [40] 0.961 | [41] 0.783 | [44] 0.738 | S. cerevisiae deletion strains, locus YMR001C, strain CDC5, stronger effect = lower value 0.965 | [46] 0.746 | [47] 0.953 | [48] 0.96 | [50] 0.963 | [51] 0.81 | [52] 0.955 | [53] 0.961 | S. cerevisiae deletion strains, locus YOL078W, strain AVO1, stronger effect = lower value 0.96 | [55] 0.75 | [57] 0.866 | [58] 0.697 | [59] 0.957 | [60] 0.688 | [62] 0.682 | [63] 0.967 | [65] 0.966 | [66] 0.972 | [67] 0.975 | [68] 0.984 | S. cerevisiae deletion strains, strain TSCII, stronger effect = lower value 0.955
